High-throughput results: PubChem BioAssay, several laboratories
PfHsp90 yeast 2 = reduces growth (ATP signal) of yeast expressing P. falciparum Hsp90 | S. cerevisiae expressing PfHsp90, BacTiter-Glo ATP, 48 h; yeast lacking PDR1 and PDR3 efflux regulators | inhibition, % at 9.4 µM | 310,000 compounds, 0.32% hits | AID 504621;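 active = every replicate shows inhibition above about 80%, whatever the replicate mean, limit read from the data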
SKKanGAS inh = inhibitors of SKKanGAS S. pyogenes growth in kanamycin (SK-promoter or general growth effect) | inhibition, % at 7.5 µM | 300,000 compounds, 1.3% hits | AID 1662 | BacTiter-Glo, 6 h;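 active = mean replicate score, as percent of positive control median, at least 50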;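 note: strain carries kanamycin resistance gene driven by streptokinase promoter and grows in 40 µg/ml kanamycin; loss of luminescence reflects streptokinase promoter inhibition or plain growth inhibition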
tim23-1 inh = inhibits growth of tim23-1 mutant yeast. inhibition, % at 20 µM. S. cerevisiae tim23-1 growth, BacTiter-Glo luminescence, 24 h. 330,000 compounds, 1.3% hits. AID 463212;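 active = growth inhibition of the mutant yeast at or above 50%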;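 note: temperature-sensitive mutant grown at 25 °C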
EBI2 block = antagonists of human EBI2 receptor; 360,000 compounds, 0.81% hits; AID 651636; EBI2 beta-arrestin recruitment, luminescence, 7a,25-OHC stimulated; P32249; inhibition, % at 5 µM; in the data active = inhibition above about 38%;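 note: enzyme fragment complementation signal reports receptor beta-arrestin coupling in cells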
Target sequence (P32249 whole entry, looked up, the tested form may be a part): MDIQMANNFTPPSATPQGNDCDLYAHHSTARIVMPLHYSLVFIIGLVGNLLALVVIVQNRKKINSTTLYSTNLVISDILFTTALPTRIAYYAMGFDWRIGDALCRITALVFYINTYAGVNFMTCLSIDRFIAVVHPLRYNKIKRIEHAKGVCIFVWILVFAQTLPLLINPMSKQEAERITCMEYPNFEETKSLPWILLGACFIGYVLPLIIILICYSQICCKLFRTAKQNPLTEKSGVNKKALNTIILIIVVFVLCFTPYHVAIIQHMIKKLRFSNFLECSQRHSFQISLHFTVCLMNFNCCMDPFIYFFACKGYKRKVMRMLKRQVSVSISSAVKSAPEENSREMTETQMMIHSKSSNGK
tim10-1 inh = inhibits growth of tim10-1 mutant yeast; S. cerevisiae tim10-1 ts strain growth, BacTiter-Glo, 24 h; inhibition, % at 20 µM; 330,000 compounds, 2.2% hits;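 active = inhibition of at least 40%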;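 note: mutant grown at 25 °C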
TIM10 inh = growth inhibitors of TIM10 yeast strain | S. cerevisiae TIM10 strain growth, BacTiter-Glo luminescence, 24 h | inhibition, % at 10 µM | 330,000 compounds, 1.4% hits;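 active = inhibition of 40% or more at the single tested concentration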;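 note: wild-type TIM10 isogenic control strain grown at permissive 25 °C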
tim10-1 conf = confirmation of tim10-1 mutant yeast growth inhibitors; shares compounds with tim10-1 inh; S. cerevisiae tim10-1 ts strain growth, BacTiter-Glo, 24 h; inhibition, % at 20 µM; 7,400 compounds, 56% hits; AID 463213;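 active = inhibition of yeast growth at or above a set limit in either of two repeat tests at 20 µM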;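 note: tim10-1 mutant grown at permissive 25 °C to find synthetic lethal compounds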
Each line names hits and unclear results; the compound was inactive in the other large screens (follow-up assays come after a bar, where shown). A selection: hits, their analogues and other compounds. The true share with any hit is near 4.7%.

CC(Cl)C(=O)NC(=O)NC12CC3CC(CC(C3)C1)C2 (centres undefined)	tim10-1 inh 42 | tim10-1 conf inactive
Fc1ccc(NC(=S)Nc2cc(Cl)ccc2Cl)cc1	none
O=c1oc(-c2cccnc2)nc2ccccc12	none
CCCNC(=O)C1(CC2CC(c3ccccc3)=NO2)CCN(C(=O)CCCCCBr)CC1 (centres undefined)	none (no result: PfHsp90 yeast 2)
O=C(/C=C/c1ccccc1)N(c1ccccn1)C1CCCCC1	tim10-1 inh 43 | tim10-1 conf inactive
Brc1ccc(-c2cn3c(n2)CCc2ccc4cccnc4c2-3)cc1	SKKanGAS inh 75.9, tim10-1 inh 46.5 | tim10-1 conf 31.6
O=C(C1CCC1)N1CCCc2cc(S(=O)(=O)N3CCN(c4ccccc4)CC3)ccc21	tim10-1 inh 45.9 | tim10-1 conf 34.5
CC1(C)CC(c2nc(-c3ccc(Cl)cc3)cs2)CCS1 (centres undefined)	SKKanGAS inh 65.5
Cn1c(/C=C/c2ccc(Br)cc2)c([N+](=O)[O-])c(=O)n(C)c1=O	tim10-1 inh 42 | tim10-1 conf inactive
OCCCNc1nc(-c2ccccc2)c2cc(Br)ccc2n1	tim10-1 inh 48 | tim10-1 conf 36
CCCc1nn(C)c(C(=O)Nc2ccc(CC)cc2)c1Cl	tim10-1 inh 43 | tim10-1 conf inactive
O=C(NC(=S)Nc1ccccc1N1CCCC1)c1ccc(F)cc1	tim10-1 inh 41.3 | tim10-1 conf inactive
CCc1ccc(-c2cc3c(=O)n(CC(=O)NCCCN4CCC(Cc5ccccc5)CC4)nc(C)n3n2)cc1	tim10-1 inh 53 | tim10-1 conf inactive
COc1ccccc1-c1nn2c(C(F)(F)F)nnc2s1	tim10-1 inh 45.3 (no result: PfHsp90 yeast 2) | tim10-1 conf 33.6
O=C(NNc1cc(Br)c(O)c(Br)c1)c1ccccc1	none
Nc1cc2c(cc1C(=O)c1ccc(Cl)cc1)OCCO2	tim10-1 inh 41 | tim10-1 conf 33
CC(C)(C)n1nnnc1C(c1ccccn1)N(Cc1ccccc1)Cc1ccc(Cl)cc1 (centres undefined)	tim10-1 inh 50.5 | tim10-1 conf 31.0
COc1ccc2c(c1OC)C(=O)OC2C1c2c(cc3c(c2OC)OCO3)CCN1C (centres undefined)	none
Cc1ccc(C)c(S(=O)(=O)ON2C(=O)c3ccccc3C2=O)c1	tim10-1 inh 70.0 (no result: SKKanGAS inh) | tim10-1 conf 51.6
CCCCC[n+]1ccn(-c2nc3ccccc3nc2[N-]S(=O)(=O)c2ccc(C)cc2)c1	none
CC1=NN(c2ccc(Cl)cc2)C(=O)C1	tim10-1 inh 47 | tim10-1 conf inactive
Cc1c(C(=O)N2CCc3ccccc3C2)oc2ccc(S(=O)(=O)N3CCCCCC3)cc12	tim10-1 inh 43.3 | tim10-1 conf inactive
CC(C)CC1NC(=O)c2cc(Cl)ccc2-n2c1nc1ccc(F)cc1c2=O (centres undefined)	none (no result: PfHsp90 yeast 2, SKKanGAS inh, EBI2 block)
COc1cc2c(cc1C=O)OC(C)C2 (centres undefined)	none
COCOCCn1cc(CN2CCS(=O)(=O)N(Cc3ccc(-c4ccc(Cl)c(Cl)c4)cc3)C(C)C2=O)nn1 (centres undefined)	none (no result: PfHsp90 yeast 2, SKKanGAS inh, tim23-1 inh, tim10-1 inh, TIM10 inh)
Cc1nnsc1C(=O)NC1CCCc2c1cnn2-c1ccc(C(C)(C)C)cc1 (centres undefined)	none
CCn1c(SCc2nc3ccccc3c(=O)[nH]2)nc2ccccc21	tim10-1 inh 44.1 | tim10-1 conf inactive
O=C(Nc1nnc(C2=COCCO2)o1)c1ccc(F)cc1	none
CC1(C(=O)NS(=O)(=O)c2cccc(C#N)c2)CCN1C(=O)c1ccco1 (centres undefined)	none (no result: PfHsp90 yeast 2, SKKanGAS inh, tim23-1 inh, tim10-1 inh, TIM10 inh)
O=C(c1ccc2c(c1)N(Cc1ccccc1)CCS2)N1CCCCC1	tim10-1 inh 43 | tim10-1 conf inactive
C/C(=N/N1CCN(Cc2cccc3ccccc23)CC1)c1ccco1	none
O=c1c(/C=N/N2CCOCC2)c(C(F)(F)F)[nH]n1-c1ccccc1	none (no result: PfHsp90 yeast 2)
CCNc1nc(NCC)n2c(SCC(=O)Nc3ccccc3[N+](=O)[O-])nnc2n1	none
O=C(O)CC(Cc1ccc(Cl)cc1)C(=O)Nc1ccc([N+](=O)[O-])cc1 (centres undefined)	none (no result: tim23-1 inh, tim10-1 inh, TIM10 inh)
Cc1ccc(Nc2nc(N)nc(CN3CCN(Cc4ccc5c(c4)OCO5)CC3)n2)cc1Cl	none (no result: PfHsp90 yeast 2)
N/C(=N\OC(=O)c1cccc2ccccc12)c1cccnc1	tim10-1 inh 61.7 | tim10-1 conf 65.3
COc1ccc(-c2csc(NC(=O)C3COc4ccccc4O3)n2)cc1OC (centres undefined)	tim10-1 inh 43.1 | tim10-1 conf inactive
CCOC(=O)N1CCN(c2nnc(-c3ccccc3)c3ccccc23)CC1	none
CCC(C)c1ccc(NC(=O)c2c([N+](=O)[O-])cnn2CC)cc1 (centres undefined)	none
Nc1sc(-c2ccccc2)c(Cc2ccccc2)c1C(=O)O	tim10-1 inh 53.2 | tim10-1 conf 34.8
N/C(=N\OC(=O)C(c1ccccc1)c1ccccc1)c1cccnc1	tim10-1 inh 41.2 | tim10-1 conf inactive
CCCCc1ccc(S(=O)(=O)NC(=O)C2(C)CCN2C(=O)CCc2cccs2)cc1 (centres undefined)	none (no result: PfHsp90 yeast 2, SKKanGAS inh, tim23-1 inh, tim10-1 inh, TIM10 inh)
CCOc1cc(N2CCOCC2)c(OCC)cc1NC(=O)COC(=O)CCOc1ccc(C)cc1	tim10-1 inh 41 | tim10-1 conf 29
O=C(N/N=C/c1c[nH]c2ccc(Br)cc12)c1ccn(Cc2ccc(Cl)cc2)n1	none (no result: PfHsp90 yeast 2)
CC(=O)OC1(C(C)=O)CCC2C3CC(Cl)C4=CC(=O)CCC4(C)C3CCC21C (centres undefined)	none (no result: SKKanGAS inh, tim23-1 inh, tim10-1 inh, TIM10 inh)
O=C(Nc1cc([N+](=O)[O-])ccc1F)C1CC1	none
N#CCC(=O)c1ccccc1Oc1ccc(Cl)cc1	tim10-1 inh 49.8 | tim10-1 conf 28.7
COCCNC(=O)C1(C)CCN(C(=O)c2ccc(SC(F)(F)F)cc2)C1 (centres undefined)	none (no result: PfHsp90 yeast 2, SKKanGAS inh, tim23-1 inh, tim10-1 inh, TIM10 inh)
CCc1ccc(NC(=O)c2cnc(SC)nc2C)cc1	none
CC(C)[C@H](NC(=O)Nc1cccc(C(F)(F)F)c1)C(=O)O	none
CCC(C)(C(=O)NC1CCCC1)N(Cc1cccs1)C(C)=O (centres undefined)	none
CCCCOC(=O)n1c(SCC(=O)N(C)C)nc2ccccc21	tim10-1 inh 40.6 | tim10-1 conf inactive
Cc1cc(F)ccc1S(=O)(=O)Nc1ccc(C(=O)N2CCCCC2)cc1	none (no result: SKKanGAS inh)
O=C(COc1ccccc1Cl)NC(=S)Nc1ccccc1N1CCCC1	tim10-1 inh 51.1 | tim10-1 conf inactive
COc1ccccc1-n1nnnc1SCC(=O)Nc1ccc(C)c(N)c1	none
O=[N+]([O-])c1cc(/C=N/NC(=S)Nc2ccccc2Cl)ccc1Cl	tim10-1 inh 46.4 (no result: SKKanGAS inh) | tim10-1 conf inactive
Cc1cccc(C)c1OCCOC(=O)c1n[nH]c2ccccc12	none
Cc1ccccc1C1C(C#N)=C2N=C(N)c3c(sc4c3CCCCC4)N2C2=C1C(=O)CC(C)(C)C2 (centres undefined)	none (no result: PfHsp90 yeast 2)
CC1CCN(c2ccccc2NC(=S)NC(=O)C(C)(C)C)CC1	SKKanGAS inh 57.9, tim10-1 inh 48.6 | tim10-1 conf 32.5
COc1cc(/C=C(\C#N)C(=O)NCc2cccs2)ccc1O	tim10-1 inh 42 | tim10-1 conf inactive
c1ccc2c(C(c3nnnn3-c3ccc4c(c3)OCCO4)N3CCCC3)ccnc2c1 (centres undefined)	none (no result: PfHsp90 yeast 2, SKKanGAS inh, tim23-1 inh, tim10-1 inh, TIM10 inh)
